Assay outcomes deposited in PubChem by National Center for Advancing Translational Sciences (NCATS).
D2 antag: antagonists of human D2 dopamine receptor. inhibition, % at 10 µM. AID 485344. 2% of 340,000 active. P14416. HEK293 TREx D2 cells, calcium flux, dopamine EC80; in the data active = inhibition above about 30%; inactive = below that, where a call was filed
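Measurement of antagonist activity uses fluorescent calcium dye in inducible HEK293 T-REx D2 cells: 10 s baseline, compound addition with 180 s read, EC80 dopamine addition with a further 180 s read.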
D2 PAM-1: positive allosteric modulators of human D2 dopamine receptor; P14416; AID 485347; potentiation, % at 10 µM; 0.34% of 340,000 active; HEK293 T-REx D2, calcium flux, EC20 dopamine potentiation;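 active = potentiation over 3 SD above the plate norm, cut at about 30% in these data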
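Potentiation of an EC20 dopamine calcium response is measured in a force-coupled, tetracycline-inducible Hek293 Trex D2 line. Compound-only kinetic reads over 180 s flag agonists before dopamine addition.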
D2 ag-1: D2 dopamine receptor (human) agonism; HEK293 T-REx D2 cells, calcium flux agonist mode; 0.53% of 340,000 active; P14416; activation, % at 2 µM;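 active = activation over 3 SD above normal in the single-dose calcium agonist read, cut at about 30% in these data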
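Agonism is scored from calcium flux in a force-coupled, inducible HEK293 cell line expressing D2, read kinetically for 180 s after compound addition against dopamine controls.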
LDHA inh: inhibitors of human lactate dehydrogenase A; P00338; purified LDHA, NADH/diaphorase-resazurin fluorescence; stronger effect = lower value; activity change, % (values are at about 110 or 230 µM); 0.15% of 480,000 active; AID 1347041; in the data active = activity change below about -30%; inconclusive = mostly about -25% to -30%
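Resorufin fluorescence (ex540/em590), read at 0 and 20 min after diaphorase/resazurin addition, reports the NADH left after a 5 min room-temperature reaction of 2 nM human LDH5 with 0.06 mM NADH and 0.2 mM pyruvate.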
D2 PAM-2: potentiates the human D2 dopamine receptor allosterically. P14416. DiscoveRx D2 beta-arrestin cells, luminescence, 90 min; 100% = 57 uM dopamine signal. potentiation, % (concentration not given with the values). 0.23% of 360,000 active. AID 624464; in the data active = potentiation above about 50%; inconclusive = mostly about 30% to 49%
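PathHunter beta-arrestin assay in DiscoveRx D2 cells. Compounds were added with an EC20 of dopamine (50 nM final) for 90 min at 37 deg C. Luminescence was read 1 h after detection reagent, with 57 uM dopamine as the EC100 control.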
D2 ag-2: human D2 receptor agonism in beta-arrestin assay; P14416; DiscoveRx PathHunter D2 beta-arrestin, luminescence, 90 min; 100% = 57 uM dopamine signal; activation, % (no concentration beside the values); 0.084% of 360,000 active; in the data active = activation above about 40%; inconclusive = between about 15% and that limit
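Agonist mode: compounds alone added to overnight-plated D2 PathHunter cells for 90 min at 37 C, with 57 uM final dopamine (EC100) defining full response. Beta-arrestin recruitment detected by chemiluminescent reagent, read after 1 h at ambient temperature.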
D3 arrestin ag: activates human D3 dopamine receptor beta-arrestin recruitment. 4% of 2,300 active. DiscoveRx D3 beta-arrestin cells, luminescence, 90 min. shares compounds with D2 ag-1. Potency, µM (highest dose often 76.9 µM), usual class: activators. AID 720506; note: nearly all actives have a fitted effect of over 70% in size
Target sequence (P35462 whole entry, looked up): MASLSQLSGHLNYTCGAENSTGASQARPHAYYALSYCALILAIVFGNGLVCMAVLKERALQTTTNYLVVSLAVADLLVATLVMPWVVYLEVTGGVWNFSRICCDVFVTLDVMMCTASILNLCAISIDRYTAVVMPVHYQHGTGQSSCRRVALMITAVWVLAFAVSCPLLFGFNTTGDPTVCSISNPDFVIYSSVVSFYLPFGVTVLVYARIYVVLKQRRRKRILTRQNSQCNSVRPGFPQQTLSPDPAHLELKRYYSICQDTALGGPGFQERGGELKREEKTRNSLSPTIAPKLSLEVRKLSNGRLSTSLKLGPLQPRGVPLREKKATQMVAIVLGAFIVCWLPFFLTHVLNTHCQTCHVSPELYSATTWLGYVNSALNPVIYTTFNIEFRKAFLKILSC
D2 ag-3: D2 receptor agonism, beta-arrestin counterscreen | shares compounds with D2 ag-1 | DiscoveRx PathHunter D2 beta-arrestin, luminescence, 90 min; response scale: percent relative to full dopamine signal | Potency, µM (highest dose often 76.9 µM), most hits filed as activators | 5.9% of 2,300 active | AID 720507; note: nearly all actives have a fitted effect of over 70% in size
Each line names hits and unclear results; the compound was inactive in the other large screens (follow-up assays come after a bar, where shown). Rows were chosen to be rich in hits. Some 2.1% of all compounds tested hit in one or more screens of this group. Unless noted, calls come from the whole dose curve; as a rule, active = well fitted activation curve with a large enough effect; inconclusive = small, poorly fitted or top-dose-only effect; inactive = flat fitted curve, though single readings scatter.

O=C(Cc1c(F)cccc1Cl)NNC(=O)c1ccncc1	none | D3 arrestin ag inactive | D2 ag-3 inactive
COC(=O)c1ccc(OC(=O)/C=C/c2ccc(Br)o2)cc1	none (no result: D2 antag, D2 PAM-1, D2 ag-1, D2 PAM-2, D2 ag-2)
CS(=O)Cc1cccc(C(=O)Nc2nc(-c3ccccn3)cs2)c1 (stereo not drawn)	none (no result: D2 antag, D2 PAM-1, D2 ag-1, D2 PAM-2, D2 ag-2)
CC1CCC(NCCNC(=O)c2ccco2)CC1 (stereo not drawn)	D2 ag-1 68 | D3 arrestin ag inactive | D2 ag-3 inactive
O=C(Nc1cccc(Cl)c1)c1nc[nH]c1C(=O)NCCCCNC(=O)c1[nH]cnc1C(=O)Nc1cccc(Cl)c1	none (no result: D2 antag, D2 PAM-1, D2 ag-1)
O=C(NCCCN1CCN(c2ccccc2F)CC1)C1CCCN(S(=O)(=O)c2cnc[nH]2)C1 (stereo not drawn)	D2 antag 65, D2 ag-1 68 | D3 arrestin ag inconclusive | D2 ag-3 inactive
Cc1cc(C)c2c(=O)n(CC(=O)NCCCN3CCN(c4ccccc4F)CC3)sc2n1	D2 antag 53, D2 ag-1 83 | D3 arrestin ag inactive | D2 ag-3 inactive
Cc1ccc(OCC(O)Cn2nc(-c3ccco3)oc2=O)cc1 (stereo not drawn)	none (no result: D2 antag, D2 PAM-1, D2 ag-1, D2 PAM-2, D2 ag-2)
COc1ccccc1C(=O)N(Cc1nc(-c2ccc(Cl)cc2)no1)C(C)C	D2 ag-1 51.4 | D3 arrestin ag inactive | D2 ag-3 inactive
COc1ccc(CNCCNC(=O)c2ccco2)c(OC)c1OC	D2 ag-1 48 | D3 arrestin ag inactive | D2 ag-3 inactive
O=C(O)CCSc1sc(=S)sc1SCCC(=O)O	none (no result: D2 antag, D2 PAM-1, D2 ag-1, D2 PAM-2, D2 ag-2)
Brc1cccc(OCCN2CCc3ccccc3C2)c1	D2 antag 96, D2 ag-1 52 | D3 arrestin ag inactive | D2 ag-3 inactive
Cc1ccc(C)c(NC(=O)CCN2CCN(c3ccccc3F)CC2)c1	D2 antag 67, D2 ag-1 47 | D3 arrestin ag inconclusive | D2 ag-3 inactive
CCc1ccccc1NC(=O)c1cc(-c2cccc(O)c2)on1	none (no result: D2 antag, D2 PAM-1, D2 ag-1) | D3 arrestin ag inactive | D2 ag-3 inactive
Cc1ccc(O)c(NC(=S)NC(=O)Cc2ccc(Cl)cc2)c1	none (no result: D2 antag, D2 PAM-1, D2 ag-1) | D3 arrestin ag inactive | D2 ag-3 inactive
Cc1ccc(C(=O)/C=C/N2CCCCC2)cc1	none (no result: D2 antag, D2 PAM-1, D2 ag-1, D2 PAM-2, D2 ag-2)
Cc1cccc(C)c1NC(=O)CN1CCN(C(=O)CN2C(=O)NC3(CCCCC3C)C2=O)CC1 (stereo not drawn)	D2 ag-1 40 | D3 arrestin ag inactive | D2 ag-3 inactive
Cc1ccc2c(c1)[nH]c1c(=O)n(Cc3ccco3)cnc12	D2 ag-1 33 | D3 arrestin ag inactive | D2 ag-3 inactive
COC1CCN(Cc2c(C(=O)N3CCN(C4CCCCC4)CC3)nc3ccccn23)CC1	D2 ag-1 59.3 | D3 arrestin ag inactive | D2 ag-3 inactive
COc1cccc(C(=O)N2CCN(C3CCN(Cc4ccccc4)CC3)CC2)c1	none (no result: LDHA inh, D2 PAM-2, D2 ag-2)
CC(Oc1cccc(F)c1)C(=O)NCCc1ccccn1 (stereo not drawn)	none (no result: D2 antag, D2 PAM-1, D2 ag-1, D2 PAM-2, D2 ag-2)
O=C(NCC(c1ccco1)N1CCN(c2ccccc2)CC1)c1cccs1 (stereo not drawn)	none | D3 arrestin ag inactive | D2 ag-3 inactive
O=c1c2cc([N+](=O)[O-])ccc2nc(CN2CCN(c3ccccn3)CC2)n1-c1ccccc1F	none | D3 arrestin ag inactive | D2 ag-3 inactive
CCN(CC)CC(O)Cn1c(-c2ccccc2Cl)nc2ccccc21 (stereo not drawn)	D2 ag-1 45 | D3 arrestin ag inactive | D2 ag-3 inactive
